{"source": "PubChem BioAssay (Tox21)", "note": "A number with no mark means an inactive call. The source made the active and inactive calls. Calls follow the shape of the dose curve; as a rule, active = well fitted activation curve with a large enough effect in the repeat runs; inconclusive = weak or mixed curves; inactive = flat fitted curve, though single readings scatter. % is scaled to controls: 0 for no effect and ±100 for the full control effect.", "data": [{"target": "KiSS-1 receptor (Homo sapiens) (UniProt Q969F8)", "sequence (Q969F8 whole entry, looked up)": "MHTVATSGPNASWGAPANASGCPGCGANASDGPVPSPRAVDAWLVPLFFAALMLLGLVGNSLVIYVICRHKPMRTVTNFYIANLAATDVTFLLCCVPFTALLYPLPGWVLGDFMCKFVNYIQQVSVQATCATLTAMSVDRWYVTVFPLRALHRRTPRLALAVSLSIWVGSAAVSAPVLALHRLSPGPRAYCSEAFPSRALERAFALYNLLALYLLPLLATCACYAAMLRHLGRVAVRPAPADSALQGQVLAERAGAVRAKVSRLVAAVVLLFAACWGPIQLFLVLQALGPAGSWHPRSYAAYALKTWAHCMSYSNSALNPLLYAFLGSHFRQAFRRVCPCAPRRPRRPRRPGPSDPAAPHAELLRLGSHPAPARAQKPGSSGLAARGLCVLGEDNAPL", "experiment": "Human kisspeptin (KISS1R) small molecule agonists, calcium flux assay in KISS1R-HEK293 cells (AID 1920064)", "conditions": "KISS1R-HEK293, calcium flux fluorescence, agonist; series mostly up to 76.8 µM; activation: at the top concentration", "description": "National Center for Advancing Translational Sciences [NCATS]\nDivision of Preclinical Innovation [DPI]\nU.S. Environmental Protection Agency [EPA]\nNational Institutes of Environmental Health Sciences [NIEHS]\nNational Toxicology Program [NTP]\nU.S. Food and Drug Administration [FDA]\nKisspeptin and its receptor KISS1R play key roles in mammalian reproduction due to their involvement in the onset of puberty and control of the hypothalamic-pituitary-gonadal axis such as regulates GnRH release from the hypothalamus. The kisspeptin/KISS1R system also plays a direct role in peripheral organs (including the ovary, testis, uterus, and placenta) and is implicated in reproductive diseases such as miscarriage and polycystic ovary syndrome (PCOS). Abnormal KISS1R activity is associated with abnormal puberty, infertility, endometriosis, and hormone-dependent tumors. The KISS1 receptor (KISS1R, also called GPR54), a G-protein-coupled receptor (GPCR), acts (through phospholipase C) to increase intracellular inositol trisphosphate and then release intracellular calcium stores. Cell-based KISS1R-HEK293 assay is using HEK293 cells that have been genetically engineered to express the human KISS1R, which activity can be measured by calcium signaling. A compound/drug can activate (agonist) KISS1R that can be monitored by levels of intracellular calcium.\nKISS1R-HEK293 cells developed by Codex Corp contain human KISS1R gene, which was stably integrated into HEK 293 cells. The compound activation can be detected by fluorescence intensity via calcium flux assay. This cell line has been used to screen the Tox21 10K compound library to identify agonists of KISS1R.\nKISS1R-Hek293 cells were dispensed at 1500 cells/4uL/well in 1536-well black wall/clear bottom plates using a multidrop dispenser. After the assay plates were incubated at a 37 C/5% CO2 incubator for 18 hours, 4 microL of Calcium Dye Solution was added to each well. The plates were incubated at 37 C for 1 hour. And then 23 nL of compounds dissolved in DMSO, positive controls, or DMSO only was transferred to the assay plate by a pin tool station. The fluorescence intensity in the plates was measured using FDSS 7000EX kinetic plate reader with a filter set of Ex/Em=480/540 for 3 min at 1 sec intervals. Each test compound was measured at 15 concentrations and in triplicates.", "values": [{"smiles": "CO[Si](CCCNCCC[Si](OC)(OC)OC)(OC)OC", "activation": "0.0066%"}, {"smiles": "[Cl][Nd]([Cl])[Cl]", "activation": "-2.67%"}, {"smiles": "C(/C=C/C=C/Nc1ccccc1)=Nc1ccccc1", "activation": "0.224%"}, {"smiles": "O=Cc1ccccc1C=O", "Potency": "inactive"}, {"smiles": "FC(F)(F)c1cccc(Cl)c1", "activation": "0.5%"}, {"smiles": "Cc1cccc(C)c1NC(=O)CN1CCCCCC1", "activation": "6.66% [at 35.3 µM]"}, {"smiles": "CSc1nnc(C(C)(C)C)c(=O)[nH]1", "activation": "7.35%"}, {"smiles": "Cc1cc(O)cc2c1O[C@](C)(CCC[C@H](C)CCC[C@H](C)CCCC(C)C)CC2", "activation": "-2.47% [at 35.3 µM]"}, {"smiles": "Cn1cnc2c1c(=O)[nH]c(=O)n2C", "Potency": "inactive"}, {"smiles": "Nc1c2ccccc2nc2ccccc12", "Potency": "inactive"}, {"smiles": "C1CCCNCCC1", "activation": "-0.0911%"}, {"smiles": "CC/C=C\\C/C=C\\C/C=C\\CCCCCCCC(=O)O", "Potency": "inactive"}, {"smiles": "N#CCc1cccc(C(F)(F)F)c1", "activation": "-0.812%"}, {"smiles": "O=S(=O)(O)CC(O)CCl", "note": "(stereo not given)", "activation": "-1.05%"}, {"smiles": "CN(C)N=Nc1ccccc1", "activation": "0.382%"}, {"smiles": "COCC(C)OC(C)=O", "note": "(stereo not given)", "activation": "6.72%"}, {"smiles": "O=c1n(CCO)c(=O)n(CCO)c(=O)n1CCO", "Potency": "inactive"}, {"smiles": "O=C(O)CSCC(=O)NC1CCSC1=O", "note": "(stereo not given)", "activation": "-1.09% [at 35.3 µM]"}, {"smiles": "CNC(=O)Nc1ccc(Cl)c(Cl)c1", "activation": "9.65%"}, {"smiles": "CCCCCCCCC1CCC(=O)O1", "note": "(stereo not given)", "activation": "0.0269%"}, {"smiles": "c1ccc2cnccc2c1", "activation": "3.84%"}, {"smiles": "CC(=O)OCCCc1ccccc1", "activation": "-0.958%"}, {"smiles": "O=C(O)CNC(=O)c1ccccc1I", "activation": "-0.869% [at 35.3 µM]"}, {"smiles": "C=C(C)[C@@H]1CCC2=CC(=O)C[C@@H](C)[C@]2(C)C1", "activation": "-2.87%"}, {"smiles": "CCC(C)C(=O)OCCc1ccccc1", "note": "(stereo not given)", "activation": "-3.16%"}, {"smiles": "O=C(O)CCCCCCCCCCC(=O)O", "Potency": "inactive"}, {"smiles": "Nc1ccc(Cl)c(N)c1", "Potency": "inactive"}, {"smiles": "CC(C)(C)NC[C@H](O)COc1nsnc1N1CCOCC1", "Potency": "inactive"}, {"smiles": "O=C(O)CCc1ccccc1", "activation": "-3.77%"}, {"smiles": "Cc1cc(CCC(=O)OCCOCCOCCOC(=O)CCc2cc(C)c(O)c(C(C)(C)C)c2)cc(C(C)(C)C)c1O", "activation": "3.92%"}, {"smiles": "CCCCCCCCCCCCC(=O)O", "activation": "-8.76%"}, {"smiles": "CCC(C)=O", "activation": "-4.62%"}, {"smiles": "O=C1C(O)=C(O)C(=O)C(O)=C1O", "activation": "0.0224% [at 35.3 µM]"}, {"smiles": "CC(O)C(C)O", "note": "(stereo not given)", "activation": "-0.267%"}, {"smiles": "COc1ccc(N)c(C)c1", "Potency": "inactive"}, {"smiles": "Oc1ccc2cc(SSc3ccc4cc(O)ccc4c3)ccc2c1", "Potency": "inactive"}, {"smiles": "CCC(C)(C)C", "activation": "0.0193%"}, {"smiles": "COc1cc(C(=S)N2CCOCC2)cc(OC)c1OC", "activation": "-0.518% [at 35.3 µM]"}, {"smiles": "CC(C)=CCC[C@H](C)CC=O", "activation": "-0.587%"}, {"smiles": "Cc1ncc(CO)c(CN)c1O", "activation": "0.253% [at 35.3 µM]"}]}]}
